# High-throughput results deposited in PubChem by several laboratories.
# This is a sample that favours compounds with a hit; in the whole collection about 2.9% have one here.
# FID counter: compounds displacing fluorescent DNA intercalator, primary screen, artefact control for HCV NS3 helicase inhibitor project, biochemical, FID fluorescence; 290,000 compounds, 0.17% hits; DNA fluorescent intercalator displacement; inhibition, % at 7.9 µM; in the data active means inhibition above about 37%;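 further: 0% = vehicle and 100% = reference compound; higher means more ethidium bromide displaced from hairpin DNA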
# MEKK2wt PB1 HTS: modulators of MEK5 binding to wildtype MEKK2, primary screen, biochemical, multiplex bead flow cytometry, Alexa488-MEK5; Mitogen-activated protein kinase kinase kinase 2 (Homo sapiens), Q9Y2U5; Alexa488-MEK5 binding to MEKK2 WT; actives lie on both sides; binding response (% of control), % at 10 µM; 290,000 compounds, 1.1% hits; AID 1531, 2009; in the data active means binding response below about 67% or above about 130%
# dFosB act-1: activators of delta FosB homodimer, primary screen, biochemical, fluorescence polarization, TAMRA-CDK5 oligo, single point; purified delta FosB; percent of positive-control signal above neutral wells; activation, % at 25 µM; AID 493131, 2011; Protein FosB (Mus musculus), P13346; 340,000 compounds, 0.99% hits;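 active means mean activation above about 17%, with every replicate also reaching it, limit read from the data, passing the limit was not always enough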
# MEKK2 mut-MEK5: MEK5 binding signal on mutant MEKK2 PB1, primary screen, biochemical, multiplex bead flow cytometry, Alexa488-MEK5; percent response, % at 10 µM; Alexa488-MEK5 binding to MEKK2 mutant; 290,000 compounds, 0.35% hits; in the data active means percent response above about 24%, passing the limit was not always enough
# MEKK3 PB1 HTS: modulators of MEKK3-MEK5 PB1 binding, primary screen, biochemical, wildtype MEKK3, multiplex bead flow cytometry, Alexa488-MEK5. Mitogen-activated protein kinase kinase kinase 3 (Homo sapiens), Q99759. bead-based flow cytometry, Alexa488-MEK5 binding to MEKK3; actives lie on both sides; 0 = blocked by unlabeled MEK5, 100 = vehicle. binding response (% of control), % at 10 µM. 290,000 compounds, 1.4% hits;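 active means binding response more than 3 SD above or below the average of its plate-row segment, actives on both sides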;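 further: Alexa488 bead fluorescence after subtracting the streptavidin-only scavenger bead signal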
# Target sequence (Q99759 whole entry, looked up): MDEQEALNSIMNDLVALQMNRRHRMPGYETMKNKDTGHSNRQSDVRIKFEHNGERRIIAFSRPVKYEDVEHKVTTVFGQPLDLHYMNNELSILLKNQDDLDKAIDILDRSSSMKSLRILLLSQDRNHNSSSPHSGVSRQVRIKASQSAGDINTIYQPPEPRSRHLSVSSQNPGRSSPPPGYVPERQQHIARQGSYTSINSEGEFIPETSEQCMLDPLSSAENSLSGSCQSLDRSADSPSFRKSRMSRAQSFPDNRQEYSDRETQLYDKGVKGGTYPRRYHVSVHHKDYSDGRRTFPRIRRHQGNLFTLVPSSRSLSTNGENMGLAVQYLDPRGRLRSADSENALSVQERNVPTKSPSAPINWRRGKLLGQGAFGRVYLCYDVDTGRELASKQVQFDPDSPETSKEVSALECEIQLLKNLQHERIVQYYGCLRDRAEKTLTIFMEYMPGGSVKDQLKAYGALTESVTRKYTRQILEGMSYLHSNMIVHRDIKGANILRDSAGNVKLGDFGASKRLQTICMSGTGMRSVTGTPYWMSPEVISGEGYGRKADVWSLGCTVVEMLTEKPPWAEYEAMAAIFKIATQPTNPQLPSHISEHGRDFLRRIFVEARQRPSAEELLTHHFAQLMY
# dFosB act-2: activators of mouse delta FosB DNA binding, confirmation, biochemical, fluorescence polarization, TAMRA-CDK5 oligo, cherry-picked samples; shares compounds with dFosB act-1; purified delta FosB; normalised: neutral wells 0, positive control 100; activation, % at 24.9 µM; 2,400 tested, under 10 active;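 active means highest replicate activation at or above 34% and every replicate reaching that threshold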;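 further: higher polarization means more probe DNA bound by delta FosB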
# * marks the source's active call; other numbers are inactive results; . = no result shown.
SMILES,FID counter,MEKK2wt PB1 HTS,dFosB act-1,MEKK2 mut-MEK5,MEKK3 PB1 HTS,dFosB act-2
COc1ccc(CCNC(=O)c2ccc(OCc3c(C)noc3C)c(OC)c2)cc1,.,.,-3,.,.,.
COc1cccc(-c2ccc(=O)n(CC(=O)Nc3ccc(S(=O)(=O)NCC(C)C)cc3)n2)c1,-25,97,.,-6,100,.
OCCCn1c(CCNc2nc(-c3ccc(F)cc3)cs2)nc2cc(C(F)(F)F)ccc21,.,98,-14,1,98,.
O=C(Cn1c(=O)c2cccn2c2ccccc21)NCCc1ccccc1,-16,99,6,-1,99,.
O=c1[nH]c2cc3c(cc2cc1C(c1nnnn1C1CCCC1)N1CCCc2ccccc21)OCCO3 (configuration not stated),.,.,-5,.,.,.
COc1ccc(CNc2ncc(-c3ccc(F)cc3)n2C)c2ccccc12,12,129,12,16,105,.
O=C(O)c1ccc(COc2ccccc2Cl)cc1,-9,104,-3,2,102,.
COC(=O)c1ccc(CNC(=O)COC(=O)c2cc(Cl)ccc2O)cc1,.,.,2,.,.,.
CCOC(=O)CSc1nc(C)cc(C)n1,-2,109,16*,13,100,0
COC(=O)CCC(=O)OC1(C)C(=O)C=C2C=C(C3CC3)N(c3ccccc3)C=C2C1=O (configuration not stated),.,92,2,6,95,.
Cc1cccc(/C=N/NC(=O)c2ccc(NC(=O)c3ccc(Cl)cc3)cc2)n1,-16,93,41*,-1,97,7
CCOc1cc(/C=N/N2CCOCC2)ccc1OCc1ccc(C(=O)OC)o1,-7,95,-10,-7,101,.
Cc1cc(C(=O)CSc2nc3ccccc3[nH]2)c(C)n1Cc1ccco1,-19,102,2,-1,105,.
Cc1ccc(C)c(NC(=O)CCC(=O)NNS(=O)(=O)c2ccc(Cl)cc2)c1,.,.,23*,.,.,-1
CC(OC(=O)c1cccc(-n2cnnn2)c1)C(=O)Nc1ccc(F)c(F)c1F (configuration not stated),.,.,30*,.,.,-1
Cc1ccc(C(=O)/C=C/Nc2cccc(O)c2)cc1,-9,99,-4,5,106,.
NC(=O)c1nsc(C(=O)N(c2cccc(O)c2)C(C(=O)NC2CCCC2)c2ccc(Cl)cc2)c1N (configuration not stated),-23,95,71*,2,99,1
CCCCCCCC(=O)Nc1ccc(C(=O)N/N=C/c2cccc([N+](=O)[O-])c2)cc1,4,93,20*,-3,94,8
Cc1cc(C)cc(OCC(=O)Nc2ccc(-n3cnnn3)cc2)c1,.,.,34*,.,.,6
COc1ccc(/C=N/NC(=O)C2c3ccccc3-c3ccccc32)cc1,-7,96,22*,-1,96,0
CC(=O)NS(=O)(=O)c1ccc(NC(=O)c2cc3c(=O)n4ccccc4nc3s2)cc1,-1,106,-29,3,102,.
Cc1ccc(S(=O)(=O)N2C(=O)C(C)SC2=Nc2ccccc2)cc1 (configuration not stated),-10,100,0,-1,102,.
COc1ccc2c(c1)c(=O)c(C(=O)c1ccc(F)cc1)cn2CC(=O)Nc1ccc(F)cc1,-12,101,20*,-3,113,-3
CCCCNS(=O)(=O)c1ccc(NC(=O)C2c3ccccc3Oc3ccccc32)cc1,-5,107,44*,12,102,-4
COc1ccccc1OCC(O)CN1CCN(C(=O)c2ccccc2)CC1 (configuration not stated),-17,110,2,4,105,.
SMILES,FID counter,MEKK2wt PB1 HTS,dFosB act-1,MEKK2 mut-MEK5,MEKK3 PB1 HTS,dFosB act-2
COc1cc2[nH]c(=O)n(Cc3ccc(C(=O)NCCCN4CCN(C)CC4)cc3)c(=O)c2cc1OC,16,103,32*,0,97,-1
Cc1ccc(C(=O)COC(=O)CNC(=O)c2ccc(N3C(=O)c4ccccc4C3=O)cc2)cc1C,-6,106,10,4,104,.
CCOc1ccc(-n2c(=O)c3c4c(sc3n(CC(=O)NCCCOC)c2=O)CCCCC4)cc1,-8,69,8,-11,64,.
Cc1ccc(NC(=O)CCC(=O)NNC(=O)COc2cccc3ccccc23)c(C)c1,-25,101,33*,2,104,5
Cc1ccc(NC(=O)CSc2nnc(-c3cccs3)o2)cc1S(=O)(=O)N(C)C,-10,94,.,-8,95,.
Cc1cccc(NC(=O)NNC(=O)COc2ccc([N+](=O)[O-])cc2)c1C,-3,105,31*,7,102,3
O=C(NCCC1=CCCCC1)C1CCC(CNc2nc(=S)[nH]c3ccccc23)CC1 (configuration not stated),8,95,23*,-9,96,2
CC(=O)Oc1cccc(N2C(=O)c3ccc(C(=O)Nc4c[nH]c(=O)[nH]c4=O)cc3C2=O)c1,-1,91,20*,-9,96,1
CC(C)C(OC(=O)c1cc2c(s1)CCCCC2)C(=O)NC(N)=O (configuration not stated),-5,105,26*,8,101,5
COc1ccccc1NC(=O)c1oc2ccccc2c1NC(=O)C1CC1,-22,99,24*,3,102,0
Cc1cc(C)c(S(=O)(=O)N2CCc3ccccc32)c(C)c1,-16,104,27*,0,101,2
O=C(CN1CCN(c2ncccn2)CC1)NCc1ccccc1,-5,94,-1,-6,86,.
O=S(=O)(Nc1ccc2c(c1)nc1n2CCN(Cc2ccccc2)C1)c1ccc(Cl)cc1,-19,79,23*,0,99,-9
Cc1nc(NC(=S)NC(=O)c2cncc(Br)c2)ccc1Br,0,85,21*,-8,97,1
COc1cc(NC(=O)c2ccc3c(=O)n(Cc4ccco4)c(=S)[nH]c3c2)cc(OC)c1OC,-7,101,31*,2,108,-1
COC(=O)c1cc(NC(=O)C2CC(=O)NC(=NCc3ccc(OC)cc3)S2)cc(C(=O)OC)c1 (configuration not stated),2,93,37*,-9,95,-5
